High-throughput results from PubChem BioAssay.
Shown are actives, neighbours in structure and some others; about 4.2% of the full set was active somewhere.
hcDAF12 agonist = H. contortus DAF-12 nuclear receptor activators, primary screen, cell-based, luminescence, HEK293, lit1-tk-luc reporter; HEK293 hcDAF-12 lit1-tk-luc reporter; 0% DMSO, 100% Δ7-dafachronic acid; activation, % at 6.8 µM; 370,000 tested, 1.4% active;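 active means activation above the mean of all tested compounds plus 3 SD, cut at about 5.5% in these data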
ssDAF-12 act = S. stercoralis DAF-12 nuclear receptor activators, primary screen, cell-based, luminescence, HEK293, GRIP1 co-expression, lit1-tk-luc. activation, % at 6.8 µM. 370,000 tested, 1% active. HEK293 ssDAF-12/GRIP1 lit1-tk-luc reporter; % of 3 µM dafachronic acid response;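 active means activation above the mean over all tested compounds plus 3 SD, cut at about 0.9% in these data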
SMARCA2 activ = SMARCA2 (BRM) function activators, primary screen, cell-based, luminescence, high throughput. MG213 cells, MMTV-luciferase reporter, dexamethasone, overnight. activation, % at 9.1 µM. 370,000 tested, 1% active. AID 652017, 2013; in the data active means activation above about 7.8%
DAX1 inh = DAX1 (NR0B1) inhibitors on StAR promoter, primary screen, cell-based, luminescence, SF-1 (NR5A1), full-length DAX-1. HEK293T StAR-luciferase reporter, SF-1/DAX-1 repression relief. inhibition, % at 6.8 µM. 370,000 tested, 1.1% active;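 active means inhibition above the mean over all tested compounds plus 3 SD, cut at about 3.6% in these data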;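 further: higher inhibition means more luminescence from relief of DAX-1 repression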
hgDAF12 agonist = H. glycines DAF-12 receptor agonists, primary screen, cell-based, luminescence, HEK293, GAL4 fusion, UAS-luciferase; Nuclear hormone receptor DAF-12 (Heterodera glycines), GAL4 fusion; HEK293 GAL4-hgDAF12 UAS-luciferase reporter, agonist luminescence; normalized to butyrate control; activation, % at 6.8 µM; 370,000 tested, 1.8% active;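 active means activation above a cutoff set at the mean of all screened compounds plus 3 SD, cut at about 10% in these data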
SMARCA2 act conf = SMARCA2 (BRM) function activators, confirmation, cell-based, luminescence, triplicate; shares compounds with SMARCA2 activ; MG213 cells, MMTV-luciferase with dexamethasone, overnight; MG213 cells expressing E1A, Rb sequestered; DMSO wells 0%, reference activator 100%; activation, % at 9.1 µM; 3,500 tested, 30% active; AID 652260, 2013;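 active means activation above its plate's cutoff, the mean activation of tested wells plus 3 SD, cut at about 7.9% in these data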
VP16 Luc act = GAL4-VP16 luciferase reporter activation, counter-screen for SMARCA2 (BRM) activator project, cell-based, pG5luc, luminescence, high throughput; shares compounds with SMARCA2 activ; HEK293 GAL4-VP16 pG5luc reporter; scaled: DMSO wells 0%, SAHA wells 100%; activation, % at 9.1 µM; 3,500 tested, 41% active;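 active means activation above the solvent-only control well mean plus 3 SD, averaged across control plates, cut at about 5.2% in these data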
Hits are given with their value; n = inactive; x = no result given.

SMILES	hcDAF12 agonist	ssDAF-12 act	SMARCA2 activ	DAX1 inh	hgDAF12 agonist	SMARCA2 act conf	VP16 Luc act
Cc1nc(SCC(=O)N2CCc3ccccc32)n[nH]1	n	n	8.7	n	n	8.6	n
CN1CCN(c2ccc(CNC[C@H]3O[C@@H](n4cnc5c(=O)[nH]c(N)nc54)[C@H](O)[C@@H]3O)c(F)c2)CC1	n	n	n	n	n	x	x
c1ccc2c(c1)C1=NCCN1c1ccccc1-2	n	n	24	n	n	371	n
C[C@@H]1COc2cc(N3CCCC3)ccc2S(=O)(=O)N1C	n	n	n	n	n	x	x
COc1cccc(C(=O)Nc2ccc(C(=O)NCC3COc4ccccc4O3)cc2)c1 (stereo unspecified)	n	n	n	n	n	x	x
COc1cc2c3nnc(-c4ccccc4)c-3cn(Cc3ccccc3F)c2cc1OC	n	n	9.9	n	n	17.6	n
CCCCCC[n+]1c(-c2ccccc2)csc1Nc1ccccc1	n	n	n	n	n	x	x
Brc1ccc(-c2nnc(-c3ccc4c(c3)OCO4)o2)o1	n	n	n	n	n	x	x
O=C(Cn1nc(-c2ccccc2)ccc1=O)NCCc1cccc(F)c1	n	n	n	n	n	x	x
CN1CCCN(C(=O)C2CCN(c3ncnc4c3sc3cccc(F)c34)CC2)CC1	n	n	n	n	n	x	x
CC(=O)N1N=C2c3ccccc3CCC2C1c1cccs1 (stereo unspecified)	n	n	n	n	n	x	x
O=C(O)c1cccc(Oc2ccccc2[N+](=O)[O-])c1	n	n	12	n	n	n	n
Cc1ccccc1CN1CCCCC(NC(=O)c2cccc(C(F)(F)F)c2)C1=O (stereo unspecified)	n	n	n	n	n	x	x
Cc1c(NC(=O)C2CCCO2)cccc1[N+](=O)[O-] (stereo unspecified)	n	n	9.5	n	n	n	n
CCOCCCNc1ccc(-c2ccccc2)nn1	n	n	11.8	n	n	10.4	6.1
C[C@H](O)[C@@H]1CN2CCc3c([nH]c4cccc(-c5ccccc5)c34)[C@@H]2C[C@@H]1N(C)CC1CCCCC1	n	n	n	n	n	x	x
Cc1cc(C(=O)NCc2ccccc2Br)no1	n	n	9.4	n	n	n	n
CCOC(=O)N1CCN(C(=O)CS(=O)(=O)c2cn(Cc3ccc(F)cc3)c3ccccc23)CC1	n	n	8.0	n	n	n	n
CCN(CC)c1ccc(/C=N/Nc2nc(C)cc(C)n2)cc1	n	n	8.1	n	n	n	n
Cc1cc(C)cc(NC2=CC(=O)CC(c3ccco3)C2)c1 (stereo unspecified)	n	n	n	n	n	x	x
Cc1cc(C)c(NC(=S)NC(=O)c2ccc(-c3ccccc3)cc2)c(C)c1	n	n	n	n	n	x	x
CSc1nc(SCC(=O)NC(c2ccccc2)c2ccccc2)c2c3c(sc2n1)CN(C)CC3	n	n	12	n	n	n	n
Cc1cc(NC(=O)c2ccc(Cl)cc2)c(C)cc1O	n	n	n	n	n	x	x
CCS(=O)(=O)Nc1ccc2c(c1)C(=O)N(C)[C@@H]1CC[C@H](CC(=O)N3CCCCC3)O[C@H]1CO2	n	n	n	n	n	x	x
Cc1ccc(S(=O)(=O)N2CCN(c3nc(CN4CCCC4)nc4sc(C)c(C)c34)CC2)cc1	n	n	n	n	n	x	x
SMILES	hcDAF12 agonist	ssDAF-12 act	SMARCA2 activ	DAX1 inh	hgDAF12 agonist	SMARCA2 act conf	VP16 Luc act
C=CCn1cnc2c(c1=O)c1nc3ccccc3nc1n2/N=C/c1cccc(OC)c1OC	n	n	8.2	n	n	n	n
COc1ccc2nc(NC(=O)Nc3ccccc3OC)sc2c1	n	n	12	n	n	n	10
COc1cccc(C(=O)N[C@@H](Cc2cccnc2)C(=O)N2CCC[C@H]2C(=O)NCCc2ccccc2Cl)c1	n	n	n	n	n	x	x
CC(=O)c1cccc(NC(=S)NC(=O)c2ccccc2Cl)c1	n	n	n	n	n	x	x
COc1ccc(-c2oc3c(c2C#CCCCCO)C(OCCO)CC3)cc1 (stereo unspecified)	n	n	n	n	n	x	x
COc1ccc(C)cc1NC(=O)c1ccc(OC(F)F)cc1	n	n	n	n	n	x	x
O=C(O)c1cccc(Nc2ccnc(Nc3cccc(C(=O)O)c3)n2)c1	n	n	8.0	n	n	n	n
O=C(Nc1cc2c(oc1=O)CCCC2=O)c1cccc(Cl)c1	n	n	n	n	n	x	x
O=C(O)c1cccc(Oc2ccc(C(=O)O)c([N+](=O)[O-])c2)c1	n	n	n	n	n	x	x
CC(C)(C)c1ccc(COC(=O)Nc2ccc(F)cc2)cc1	n	n	n	n	n	x	x
CNC(C)C#Cc1ccc2c(=O)c3ccccc3oc2c1 (stereo unspecified)	n	n	9.2	n	n	13	n
CCOC1=C2CN(S(=O)(=O)c3ccccc3)[C@@H](c3ccccc3)C[C@H]2[C@H]2C(=O)N(c3ccccc3)C(=O)[C@H]2C1	n	n	n	n	n	x	x
COC(=O)[C@]12C=CCN1[C@H](c1ccc(C(F)(F)F)cc1)c1c(c3ccccc3n1S(=O)(=O)c1ccc(C)cc1)C2	n	n	n	n	n	x	x
COc1cc(CNc2cccc(F)c2)cc(Br)c1O	n	1.5	9.2	n	n	n	n
COCC(=O)Nc1c(C(=O)Nc2cccc(OC)c2)oc2ccccc12	n	n	10	n	n	12	6.2
CC1CCN(C(=O)CSCC(=O)Nc2nc(-c3cccs3)cs2)CC1	n	n	n	n	n	x	x
CC(C)n1c(O)c(N=Nc2ccc(Cl)c(C(=O)O)c2)c2ccccc21	n	n	n	n	n	x	x
C=CCOc1ccc(/C=C/C(=O)OCC(=O)N2CCN(C(C)=O)CC2)cc1	n	n	n	n	n	x	x
Cc1cc(NCCN2CCOCC2)c2ccc3ccccc3c2n1	n	n	11	n	n	21	n
Cc1ccc(Cc2nc(-c3cccnc3)no2)cc1	n	n	n	n	n	x	x
